Where “and” joins values, the source holds several entries; their conditions need not be identical. Equal entries are not always repeated. Among all 300,000 compounds or so, about 520 (0.17%) were called active. Rule as the data show it: active = inhibition above about 50%; inconclusive = no clear call, values can overlap the other calls; inactive = below that. This excerpt belongs to a sample that is enriched for actives.

The experiment in a line: PubChem AID 1554. The following applies: BJeLR (HRASV12) viability, CellTiter-Glo ATP luminescence, 48 h; stronger effect = higher value; concentration not given here. (In general: In ATP-based viability assays light output follows the ATP content of the culture.)
Turning to `CCOC(=O)C1CCN(S(=O)(=O)c2ccc3c(c2)N(C(C)=O)CCO3)CC1`, the inhibition (usually the drop in the measured response relative to a control, in per cent) is 6.7% (inactive).

As to `CCOc1cc(C2C(C(=O)OC(C)C)=C(C)NC3=C2C(=O)CCC3)cc([N+](=O)[O-])c1O` (stereo unspecified), the inhibition was -2.99% (inactive).

As for `Cc1ccc(OC(=O)c2cncc(Br)c2)c(C)c1`, the inhibition is -5.3% (inactive).

Turning to `Cc1ccc(-c2nn(-c3ccccc3)cc2/C=N/NC(=O)c2ccc3c(c2)OCO3)cc1`, the inhibition was 11.4% (inactive).

`COc1ccc2c(c1)CCNC2Cc1ccc(OC)c(O)c1` (stereo unspecified): the inhibition is -7.5% (inactive).

`COC(=O)c1ccc(COC(=O)c2c(C)nn(Cc3ccccc3Cl)c2Cl)o1`: the inhibition is -0.748% (inactive).

As to `COC(=O)c1c(NC(=O)c2ccccc2F)sc2c1C(C(=O)OC)CC2` (stereo unspecified), the inhibition is -1.69% (inactive).

As for `Cc1cc(F)ccc1NC(=O)C(C)n1c2ccccc2c2nc(=O)cc(C)n21` (stereo unspecified), the inhibition was -6.86% (inactive).

On to `COc1ccc(NC(=O)C(C)N2c3cccc4cccc(c34)S2(=O)=O)c(OC)c1` (stereo unspecified), for which the inhibition was -7.67% (inactive).

Regarding `COc1cc(NS(=O)(=O)c2ccc(NC(=O)CN3C(=O)c4ccccc4C3=O)cc2)ncn1`, the inhibition is -1.96% (inactive).

Take `CC[C@]1(O)C[C@@H]2CN(CCc3c([nH]c4ccccc34)[C@@](C(=O)OC)(c3cc4c(cc3OC)N(C)[C@H]3[C@@](O)(C(=O)OC)[C@H](OC(C)=O)[C@]5(CC)C=CCN6CC[C@]43[C@@H]65)C2)C1`: the inhibition was 69.1% (active).

For the molecule `CCOC(=O)c1c(C)[nH]c2c1-c1ccccc1C(=O)C2=O`, the inhibition was 74.1% (active).

As for `O=C(NC(Nc1nc2ccc([N+](=O)[O-])cc2s1)(C(F)(F)F)C(F)(F)F)c1ccccc1`, the inhibition was 77.1% (active).

As for `Cc1ccc(S(=O)(=O)n2cccc2CO)cc1`, the inhibition was -3.34% (inactive).

`COc1ccccc1N1CCN(C(=O)c2cc(=O)c3cc(C)ccc3o2)CC1`: the inhibition is 8.05% (inactive).

For `COc1ccccc1N(C(=O)Cn1nnc2ccccc21)C(C(=O)NCc1ccco1)c1ccc(C)o1` (stereo unspecified), the inhibition was -3.41% (inactive).

As for `COc1ccc(S(=O)(=O)N2CCOCC2)cc1NC(=O)COc1ccccc1`, the inhibition was -1.51% (inactive).

On to `C=CCn1c(SCC(=O)c2ccc(Br)cc2)nnc1C(C)NC(=O)Cc1ccc(OC)cc1` (stereo unspecified), for which the inhibition is 2.52% (inactive).

In the case of `COc1ccc(Nc2ncc(F)c(N3CCOCC3)n2)cc1`, the inhibition is -4.96% (inactive).

For the molecule `COc1ccccc1NC(=O)c1cc(N2C(=O)C3C4CCC(C4)C3C2=O)ccc1Cl` (stereo unspecified), the inhibition was -10.4% (inactive).

On to `O=C(Oc1ccc(-c2nc(-c3ccccn3)no2)cc1)c1ccccc1`, for which the inhibition was 61.8% (active).

On to `O=c1[nH]snc1-c1c(Cl)cccc1Cl`, for which the inhibition is 1.3% (inactive).

Turning to `CCOC(=O)C1CCCN(S(=O)(=O)c2ccc3c(c2)C(C)(C)C(=O)N3C)C1` (stereo unspecified), the inhibition was -8.48% (inactive).

With `Cc1ccc2cc(C#N)c(NCCNC(=S)NCCCN3CCOCC3)nc2c1`, the inhibition was 4.4% (inactive).

With `O=C(NCc1ccccc1Cl)c1ccc2c(=O)n(CC3CCCO3)c(=S)[nH]c2c1` (stereo unspecified), the inhibition is 9.1% (inactive).

For the molecule `CCN(CC)CCCN=C(N)N`, the inhibition is -2.78% (inactive).

With `Cc1ccc2[nH]c(=O)c(CN3CCCCC3)c(-c3ccccc3)c2c1`, the inhibition is 4.95% (inactive).

Consider `CSCCC(NC(=O)COc1ccccc1)C(=O)OCCOc1ccc(Br)cc1` (stereo unspecified), for which the inhibition is 5.25% (inactive).

Regarding `COc1ccccc1CCC(=O)OCC(=O)N1CCN(S(=O)(=O)c2ccc(C)cc2C)CC1`, the inhibition is -5.89% (inactive).

Regarding `O=C(c1ccc(OC2CCN(Cc3ccccn3)CC2)cc1)N1CCCCCC1`, the inhibition is -3.12% (inactive).

With `CCN1C(=O)N[C@@H](c2ccccc2)C(C(=O)OC)=C1C`, the inhibition was 2.76% (inactive).

On to `C=CCNc1nc(N)c([N+](=O)[O-])c(NC2CCCCC2)n1`, for which the inhibition is -1.25% (inactive).

As for `CC[C@H]1CN2CCc3cc(OC)c(OC)cc3[C@@H]2C[C@@H]1C[C@H]1NCCc2cc(OC)c(OC)cc21`, the inhibition is 71.3% (active).

For the molecule `Cc1cc(=O)[nH]c(SCc2ccc(Cl)cc2)n1`, the inhibition is 0.607% (inactive).

As for `O=[N+]([O-])c1cc(Br)c(O)c(/C=N/Nc2nc3ccccc3s2)c1`, the inhibition is 7.46% (inactive).

`CCCc1cc(=O)[nH]c(SCC(=O)OCc2ccccc2)n1`: the inhibition was -0.726% (inactive).

In the case of `COC(=O)c1c(C(=O)OC)c(-c2cccc(C)c2)n2c1CS(=O)C2` (stereo unspecified), the inhibition was 0.411% (inactive).

Regarding `COc1ccc(N2CCN(C(C)=C3C(=O)c4ccccc4C3=O)CC2)cc1`, the inhibition was 2.27% (inactive).

For `Cc1ccc(CNC(=O)c2cccnc2Cl)cc1`, the inhibition was 1.72% (inactive).

In the case of `CCOC(=O)c1c(N)sc2c1CCCC2=O`, the inhibition was 7.59% (inactive).

Consider `Cn1c(Cc2cccs2)nnc1SCC(=O)Nc1ccccc1`, for which the inhibition is -23.8% (inactive).

Regarding `Cc1ccc(-c2nn(-c3ccccc3)cc2CN(Cc2ccccc2)C(=O)CCC(=O)O)o1`, the inhibition was -0.0578% (inactive).

As to `COC(=O)CCSc1cc([N+](=O)[O-])cc2c1c(C1OCCS1)nn2-c1ccccc1` (stereo unspecified), the inhibition is 3.81% (inactive).

As to `Cc1[nH]c2ccccc2c1-c1ccc(Cl)nn1`, the inhibition was 7.01% (inactive).

As to `COc1cc(OC)cc(C(=O)N[C@H](C(=O)OCC(=O)NC(C)c2ccccc2)C(C)C)c1` (stereo partly specified), the inhibition is -3.17% (inactive).

In the case of `COc1ccc(NC(=O)CN(C)C(=O)c2ccc(NC3CC3)c([N+](=O)[O-])c2)cc1`, the inhibition was -1.94% (inactive).

Regarding `COc1ccc(S(=O)(=O)N2CCOC2CNC(=O)C(=O)NCc2ccc(F)cc2)cc1` (stereo unspecified), the inhibition is 6.34% (inactive).

Take `COc1cccc(NC(=O)c2ccccc2N(Cc2ccccc2)S(C)(=O)=O)c1`: the inhibition is 3.05% (inactive).

In the case of `COc1cc(NC(=O)CSC(=S)N2CCCC2)c(OC)cc1Cl`, the inhibition is -1.51% (inactive).

In the case of `Cc1nnc(SC(C)C(=O)Nc2ccc(S(=O)(=O)NC3CCCCC3)cc2)s1` (stereo unspecified), the inhibition is -6.12% (inactive).

For the molecule `CC(=O)NCCc1ccc(S(=O)(=O)N(C)C2CCS(=O)(=O)C2)cc1` (stereo unspecified), the inhibition was 7.45% (inactive).

With `O=C(Nc1ccc(C(=O)O)cc1)/C(=C\c1ccccc1)NC(=O)c1ccc(Br)cc1`, the inhibition is -0.97% (inactive).

In the case of `COc1ccc(COC(=O)NC(C(=O)O)c2ccccc2)cc1` (stereo unspecified), the inhibition was -0.701% (inactive).

Take `CCCOc1ccc(C(=O)C(CCC(CNCC)C(=O)c2ccc(OCCC)cc2)CNCC)cc1` (stereo unspecified): the inhibition is 137% (active).

As to `COC(=O)c1ccc(C(=O)Nc2cc(Cl)ccc2Cl)cc1NC(=O)c1ccccc1C`, the inhibition was 5.33% (inactive).

As for `NS(=O)(=O)c1ccc(CNC(=O)c2cnccn2)cc1`, the inhibition was 4.27% (inactive).

As to `Cc1cc([N+](=O)[O-])nn1Cc1ccc(F)cc1`, the inhibition is 7.4% (inactive).

For `CC(C)CN(C(=O)c1cccc(S(=O)(=O)N2CCCCC2)c1)C1CCS(=O)(=O)C1` (stereo unspecified), the inhibition was 2.4% (inactive).

As to `Cc1nnc(NC(=O)/C=C/c2ccco2)s1`, the inhibition is 2.63% (inactive).

As to `COc1ccc(/C=C/C2=CC(C)(C)NC(=S)N2)c(OC)c1`, the inhibition was -7.98% (inactive).

For the molecule `Cc1ccc(Cn2cc(C(=O)NN)c(=O)c3ccc(F)cc32)cc1`, the inhibition is -4.45% (inactive).

For the molecule `O=C(NNc1c2ccccc2nc2ccccc12)c1cc2ccccc2cc1O`, the inhibition is 11.9% (inactive).

Consider `O=C(/C=C/c1ccco1)Nc1cccc(-c2nc3ccccc3[nH]2)c1`, for which the inhibition was -10.7% (inactive).

On to `C=CCc1c(C)nc2cc(-c3ccccc3)[nH]n2c1=O`, for which the inhibition was 2.64% (inactive).

On to `C/C(=N/NC(=O)CN1CCN(S(=O)(=O)c2ccc(Br)cc2)CC1)c1ccncc1`, for which the inhibition is 4.03% (inactive).

Consider `CCOC(=O)COc1ccc([N+](=O)[O-])cc1`, for which the inhibition was -3.89% (inactive).

Consider `Cc1ccc(S(=O)(=O)N2CCCC2C(=O)OCc2nc3sc(C)c(C)c3c(=O)[nH]2)cc1` (stereo unspecified), for which the inhibition is 2% (inactive).

Turning to `CC(=O)c1ccc(Oc2cc(C)nc(-n3nc(C)cc3C)n2)cc1`, the inhibition was 50.8% (active).

Turning to `CC(C)(C)c1cc(NC(=O)NN2CCOCC2)nn1-c1c(Cl)cc(Cl)cc1Cl`, the inhibition was -1.25% (inactive).

Regarding `Oc1ccc2ccccc2c1N=Nc1nccs1`, the inhibition was 77.1% (active).

For `O=C(NCc1ccc2c(c1)OCO2)c1cc2c(s1)CS(=O)(=O)C2`, the inhibition is 5.68% (inactive).

Turning to `COc1ccc(CNC(=O)CCC(=O)Nc2nnc(C(C)C)s2)cc1`, the inhibition is 2.41% (inactive).

On to `COc1ccc(C2=NS(=O)(=O)N(C)C(C(=O)N3CCCCC3)=C2)cc1`, for which the inhibition was -1.58% (inactive).

On to `CC1(C)Oc2ccc3ccc(=O)oc3c2/C(=N/O)C1=O`, for which the inhibition was 0.973% (inactive).

Consider `COC(=O)[C@H]1[C@H]2C[C@H]3c4[nH]c5ccccc5c4CCN3C[C@@H]2CC[C@@H]1O`, for which the inhibition is -6.61% (inactive) and 2.06% (inactive).

For `Cc1nnc(SCC(=O)N2c3ccccc3C(C)(c3ccc(Cl)cc3)CC2(C)C)s1` (stereo unspecified), the inhibition was 13.1% (inactive).

Regarding `CC1=C/C(=N\OS(=O)(=O)c2ccccc2)C=CC1=O`, the inhibition was 91.4% (active).

On to `Cc1c(C(=O)N(Cc2ccccc2)Cc2cccnc2)cnn1-c1ccc(F)cc1`, for which the inhibition is -6% (inactive).

Turning to `CCOc1c(N2CCCCC2)c(=O)c1=O`, the inhibition was 5.32% (inactive).

With `CCOc1ccc(OCCSc2nc3ccccc3n2CC(=O)O)cc1`, the inhibition is -3.19% (inactive).

On to `CCCc1cc(=O)[nH]c(SCC(=O)c2cc(C)n(CCC)c2C)n1`, for which the inhibition was 0.606% (inactive).
